Screening data as filed in PubChem BioAssay.
Mtb FBA inh: inhibits M. tuberculosis FBA enzyme; AID 588726; inhibition, % at 1 µM; purified M. tuberculosis FBA, fluorescence read-out; P9WQA3; hit rate 2.3% among 360,000;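 also: 0% = vehicle and 100% = reference inhibitor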
Target sequence (P9WQA3 whole entry, looked up): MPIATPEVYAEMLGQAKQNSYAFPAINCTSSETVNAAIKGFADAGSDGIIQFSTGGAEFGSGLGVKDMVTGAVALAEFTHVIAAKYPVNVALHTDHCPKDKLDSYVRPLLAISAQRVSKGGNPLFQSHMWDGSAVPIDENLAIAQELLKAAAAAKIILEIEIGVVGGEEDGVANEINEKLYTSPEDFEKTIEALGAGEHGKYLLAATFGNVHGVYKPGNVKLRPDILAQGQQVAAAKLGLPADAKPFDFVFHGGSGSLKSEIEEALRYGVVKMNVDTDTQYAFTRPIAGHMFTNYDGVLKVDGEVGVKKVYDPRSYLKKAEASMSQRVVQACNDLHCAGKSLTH
Mtb UGM inh: blocks M. tuberculosis UGM enzyme. inhibition, % at 10 µM. purified UGM, fluorescence polarization probe displacement. P9WIQ1. AID 504406. hit rate 0.06% among 320,000; in the data active = inhibition above about 10%, passing the limit was not always enough; inconclusive = no clear call, values can overlap the other calls
Mtb hypoxia inh: reduces hypoxia-regulated biosensor signal in M. tuberculosis. AID 1159583. M. tuberculosis hypoxia-regulated fluorescent reporter, fluorescence. hit rate 0.1% among 300,000. fluorescence inhibition, % (concentration not given with the values); in the data active = fluorescence inhibition mostly above about 23%, no sharp cut-off; inactive = mostly below about 17%
GDH-TPI counter-1: inhibits GDH-TPI coupling enzymes, artifact for Mtb FBA screen; GDH-TPI coupled enzyme counterscreen, NADH absorbance; inhibition, % at 4.8 µM; hit rate 1.2% among 360,000; AID 588335; in the data active = inhibition above about 30%;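 also: 0% = DMSO wells and 100% = wells lacking the enzyme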
Rv3671c protease: inhibitors of M. tuberculosis serine protease Rv3671c | inhibition, % at 5.96 µM | AID 2606 | hit rate 0.048% among 320,000; in the data active = inhibition above about 38%;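 also: extracellular domain of Rv3671c used as enzyme; 0% = enzyme with DMSO and 100% = no enzyme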
FadD28 binding: inhibitors of Mycobacterium tuberculosis FadD28 bisubstrate binding; AID 588549; hit rate 0.22% among 360,000; FadD28 bisubstrate probe binding, fluorescence polarization; inhibition, % at 12.5 µM; in the data active = inhibition above about 8.5%, passing the limit was not always enough; inconclusive = no clear call, values can overlap the other calls
Mtb FBA inh conf: confirmation of M. tuberculosis fructose-bisphosphate aldolase inhibitors. hit rate 78% among 5,600. AID 651616. inhibition, % at 1 µM. shares compounds with Mtb FBA inh. purified M. tuberculosis FBA, fluorescence read-out;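 also: 0% = vehicle wells and 100% = reference inhibitor wells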
GDH-TPI counter-2: inhibits GDH-TPI coupling enzymes, flagging Mtb FBA hits | hit rate 81% among 5,600 | shares compounds with Mtb FBA inh | GDH-TPI coupled enzyme counterscreen, fluorescence | inhibition, % at 1 µM; in the data active = inhibition above about 10%
GDH-TPI DR: inhibits GDH-TPI coupling enzymes in dose response; GDH-TPI coupled enzyme assay, fluorescence, artifact counterscreen; AID 652145; IC50, µM; hit rate 79% among 170; shares compounds with Mtb FBA inh; call rule not given here
Numbers without * were called inactive; ? = inconclusive; / = not tested or not shown; + = active, no number. Shown are actives, neighbours in structure and some others; about 3.5% of the full set was active somewhere. Rule as the data show it, unless noted: active = inhibition above about 27%; inactive = the rest.

SMILES | Mtb FBA inh | Mtb UGM inh | Mtb hypoxia inh | GDH-TPI counter-1 | Rv3671c protease | FadD28 binding | Mtb FBA inh conf | GDH-TPI counter-2 | others
CCSc1nnc(-c2ccc(S(=O)(=O)N3CCCC3)cc2)n1C | 33* | -2 | -3 | 3 | -1 | -1 | -2 | -8
Nc1c(C(=O)NN=Cc2cccnc2)oc2nc(-c3ccco3)cc(-c3ccco3)c12 | / | / | 12 | / | / | / | / | /
CCC(C)Sc1cccc(-c2nc3ccc(Cl)cn3c2NCc2ccccc2)c1 (centres undefined) | 23 | 1 | 8 | 18 | -3 | -3 | / | /
COc1ccc(CCNC(=O)c2ccc3c(c2)N(Cc2ccccc2)CCS3)cc1OC | 64* | 3 | 11 | 10 | -3 | -3 | 100* | 83*
CN1C(=O)SC(=Cc2ccccc2OCc2ccc(C(=O)O)cc2)C1=O | / | / | 3 | / | / | / | / | /
N#CC(=NNc1ccc(F)cc1)C(=O)C1CC1 | / | / | -5 | / | / | / | / | /
CCCc1nc2oc3c(NCC4CCCO4)ncnc3c2c2c1COC(C)(C)C2 (centres undefined) | 12 | 0 | 12 | -13 | 3 | -3 | / | /
CCC1CCCN1Cn1cnc2c([nH]c3ccc(C)cc32)c1=O (centres undefined) | 41* | 1 | -2 | 11 | -6 | -4 | + | +
NNC(=O)c1ccc2nc(-c3ccc(Br)cc3)cn2c1 | 11 | -1 | / | 2 | -5 | -11 | / | /
O=C(Nc1ccccc1)C1=CC(c2ccccc2)CC(OCCCCO)O1 (centres undefined) | / | / | 1 | / | / | / | / | /
O=C(O)c1ccc(COc2ccc3c4c(c(=O)oc3c2)CCC4)o1 | 34* | 1 | 3 | 22 | 1 | -7 | 95* | 64*
CCOC(=O)Cc1c(C)nc2c(-c3cccc(Br)c3)c[nH]n2c1=O | 41* | -3 | -4 | 6 | 12 | -1 | 21 | 21*
c1cnc2cc(-c3ccsc3)ncc2c1 | 29* | 0 | 9 | 15 | 0 | -2 | 8 | 5
COCCn1c(=NC(=O)CSC(C)=O)sc2cc(OC)ccc21 | -1 | -2 | 6 | 15 | 1 | -5 | / | /
CC(C)CC(NC(=O)c1nc[nH]c1C(=O)NCC(=O)OCc1ccccc1)C(=O)OCc1ccccc1 (centres undefined) | / | / | 4 | / | / | / | / | /
CNc1cc(-c2cccc(OC)c2F)nc2ccnn12 | 109* | / | / | 7 | / | -2 | 90* | 62*
Cc1nc2cc(C(=O)O)ccc2s1 | -3 | -1 | 4 | 8 | 4 | -2 | / | /
COC(=O)C1CCN(C(=O)c2cc(-c3ccco3)nc3ccccc23)CC1 | 109* | 0 | / | 22 | -2 | -2 | 54* | 43*
CCCCC(CNC(CNC)C(C)CC)NCCC12CCC(CC1)C2 (centres undefined) | / | / | 15 | / | / | / | / | /
C/C(=N\NC(=O)c1ccc(N2CCCC2=O)cc1)c1ccccc1 | 0 | 2 | / | -6 | -3 | / | / | /
CCc1cc(=O)oc2cc(C)cc(OCC(=O)NC3CCN(Cc4ccccc4)CC3)c12 | 40* | -2 | 6 | 15 | -4 | 0 | 1 | 3
COc1ccc(NC(=O)CC(C)=NNC(=O)C(=O)NC(C)C)c(OC)c1 | / | / | -4 | / | / | / | / | /
COC1C=CC(CNC(=O)c2cc3c(=O)n4cccc(C)c4nc3n2C)(OC)O1 (centres undefined) | 36* | -2 | 15 | 23 | -1 | 0 | 176* | 109*
Cc1nn(C)cc1-c1cc(C(=O)O)c2ccccc2n1 | 82* | -2 | -7 | 7 | -4 | -1 | 18 | 7 | GDH-TPI DR=3.3*
COC(=O)COc1ccc(C=NNS(=O)(=O)c2ccccc2)cc1 | / | / | 23 | / | / | / | / | /
SMILES | Mtb FBA inh | Mtb UGM inh | Mtb hypoxia inh | GDH-TPI counter-1 | Rv3671c protease | FadD28 binding | Mtb FBA inh conf | GDH-TPI counter-2 | others
COc1ccc(-c2c(C)c3cc(O)ccc3oc2=O)cc1 | 1 | 1 | 12 | 16 | -15 | -2 | / | /
CC1CN(c2oc(-c3ccco3)nc2C#N)CC(C)O1 (centres undefined) | 88* | -4 | -3 | 14 | 8 | 2 | 138* | 93*
COCCNC(=O)CSc1nc2cc(OC)c(OC)cc2c(=O)n1CCC1=CCCCC1 | -1 | / | 9 | 8 | / | -1 | / | /
CCCN(CCC)CCNC(=O)c1cc2c(-c3ccccc3F)nn(C)c2s1 | 87* | -2 | -14 | 7 | 2 | -6 | 100* | 81*
COc1ccc(C2/C(=C(/O)c3ccccc3)C(=O)C(=O)N2c2ccccn2)cc1 (centres undefined) | 1 | 1 | -4 | 11 | 1 | 1 | / | /
CC(=O)Nc1ccc(S(=O)(=O)Nc2nc3ccccc3nc2Nc2ccccc2)cc1 | 82* | 4 | 2 | 7 | 5 | 2 | + | +
COc1ccc(CNCc2ccc(OC)c3ccccc23)cc1 | 57* | 2 | 3 | -2 | 0 | 2 | 11 | -5 | GDH-TPI DR=>10
NC(=O)CSC1=Nc2ccccc2C2=NC(c3ccccc3)C(=O)N12 (centres undefined) | 28* | 3 | -2 | 11 | 4 | -2 | 51* | 43*
Fc1ccc(C2CC(c3ccco3)=NN2c2ccccc2)cc1 (centres undefined) | 60* | -1 | 6 | 8 | 0 | -1 | + | +
CC(=NNC(=O)OC(C)(C)C)c1ccco1 | / | / | 11 | / | / | / | / | /
CC(=O)c1ccc(S(=O)(=O)N2CCCC(N(C)CCc3ccccn3)C2)cc1 (centres undefined) | 76* | -1 | 3 | -1 | 4 | 1 | -2 | -5
